Laboratory results from the supplement of paper PMC10849652.
The full data set covers some 8,800 targets. This sample favours those with a hit. About 0.5% of all pairs of compound and target were hits.

What was measured:
Experiment in all cases: log2 fold change, soluble protein after heating vs DMSO (PISA); higher = thermal stabilisation; K562 lysate, 10 uM; active = over 0.2 and 3.5 SD of the protein, either way, in both replicates (recomputed)
erlotinib = compound: C#Cc1cccc(Nc2ncnc3cc(OCCOC)c(OCCOC)cc23)c1 [erlotinib]
Outline: (§1)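 The values are log-two fold changes in thermal stability compared with solvent controls and come from duplicates. They were obtained by TMTpro 16plex LC-MS/MS, with channel sums equalised, on the supernatant after 21,000xg for 90 min. That supernatant came from crude K562 extract at 1 mg/mL protein treated with 10 μM compound for 30 min, heated for 3 min across 48°C-58°C, pooled and brought to 0.5% NP-40 at 4°C.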

[1] = compound: C/C(=N\NC(=O)C1=CC(=CC=C1)S(=O)(=O)N2CCOCC2)/C3=C(C=CC(=C3)Cl)O
Outline: as §1

[2] = compound: C1=CC(=CC=C1C2=NC3=C(N2)C=C(C=C3)C(=O)N)OC4=CC=C(C=C4)Cl
Outline: as §1

[3] = compound: C1=CC2=C(C=CC(=C2)/C=C\3/C(=O)NC(=NCC4=CC=CS4)S3)N=C1
Outline: as §1

[4] = compound: C1=CC2=NC=CN=C2C=C1/C=C/3\C(=O)NC(=O)S3
Outline: as §1

[5] = compound: C1=CC=C(C=C1)C2=NC(=C(N2)C3=CC=NC=C3)C4=CC(=C(C=C4)Cl)O
Outline: as §1

[6] = compound: C1=CC=C2C(=C1)C3=NNC4=CC=CC(=C43)C2=O
Outline: as §1

[7] = compound: C1CCN(C1)C(=O)NC2=CC=CC(=C2)NC3=NC=C(C(=N3)NCCC4=CN=CN4)Br
Outline: as §1

[8] = compound: C1CN(CCC1(CC2=CC=C(C=C2)Cl)N)C3=NC=NC4=C3C=CN4
Outline: as §1

IRAK-1-4 Inhibitor I = compound: C1COCCN1CCN2C3=CC=CC=C3N=C2NC(=O)C4=CC(=CC=C4)[N+](=O)[O-] [IRAK-1-4 Inhibitor I]
Outline: as §1

ibrutinib = compound: C=CC(=O)N1CCC[C@@H](n2nc(-c3ccc(Oc4ccccc4)cc3)c3c(N)ncnc32)C1 [ibrutinib]
Outline: as §1

[9] = compound: CC(=O)c1cnc2ccc(-c3cc(Cl)c(O)c(Cl)c3)nc2c1N[C@H]1CC[C@H](CN(C)C)CC1
Outline: as §1

ralimetinib = compound: CC(C)(C)Cn1c(N)nc2ccc(-c3[nH]c(C(C)(C)C)nc3-c3ccc(F)cc3)nc21 [ralimetinib]
Outline: as §1

[10] = compound: CC(C)(O)CC(=O)NCCn1ccc2ncnc(Nc3ccc(Oc4cccc(C(F)(F)F)c4)c(Cl)c3)c21
Outline: as §1

[11] = compound: CC(C)C1=C2N=C(C=C(N2N=C1)NCC3=CC=CC=C3)NCCCCCCN
Outline: as §1

[12] = compound: CC1=C(C(CC(=O)N1)C2=CC=C(C=C2)C(F)(F)F)C(=O)NC3=C(C=C4C(=C3)C=NN4)F
Outline: as §1

[13] = compound: CC1=C(C2=C(C=C1)C(=O)C3=CC=CC=C3N2CCCN)C
Outline: as §1

[14] = compound: CC1=C(C=C(C=C1)NC(=O)C2=CC(=CC=C2)C(C)(C)C#N)NC3=CC4=C(C=C3)N=CN(C4=O)C
Outline: as §1

[15] = compound: CC1=C(C=C(C=C1)NC(=O)C2=CC(=CC=C2)N(C)C)NC(=O)C3=CC=C(C=C3)O
Outline: as §1

[16] = compound: CC1=CC=C(C=C1)SC2=C3C=C(SC3=CN=C2)C(=O)N
Outline: as §1

Measured: log2 fold change

DENND6A (UniProt Q8IWF6)
UniProt Q8IWF6, sequence (Q8IWF6 whole entry, looked up): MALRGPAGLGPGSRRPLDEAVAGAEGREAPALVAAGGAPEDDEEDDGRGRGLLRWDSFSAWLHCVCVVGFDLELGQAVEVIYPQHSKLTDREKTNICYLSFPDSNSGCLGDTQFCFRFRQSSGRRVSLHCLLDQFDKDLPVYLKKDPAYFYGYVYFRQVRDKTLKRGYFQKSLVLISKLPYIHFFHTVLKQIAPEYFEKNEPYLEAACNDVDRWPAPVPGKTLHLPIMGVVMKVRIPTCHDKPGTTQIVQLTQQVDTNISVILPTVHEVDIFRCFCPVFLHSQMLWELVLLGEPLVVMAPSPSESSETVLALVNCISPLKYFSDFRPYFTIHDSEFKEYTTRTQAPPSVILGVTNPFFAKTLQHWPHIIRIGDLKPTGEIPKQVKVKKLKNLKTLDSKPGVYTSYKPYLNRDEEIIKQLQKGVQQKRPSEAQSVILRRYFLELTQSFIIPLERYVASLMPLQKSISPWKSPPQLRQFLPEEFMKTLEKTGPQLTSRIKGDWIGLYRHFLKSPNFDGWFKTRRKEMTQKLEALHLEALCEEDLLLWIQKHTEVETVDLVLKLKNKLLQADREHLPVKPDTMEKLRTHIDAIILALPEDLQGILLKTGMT
inactive: erlotinib -0.019 | [1] 0.232 | [2] 0.004 | [3] 0.073 | [4] 0.048 | [5] 0.024 | [6] 0.003 | [7] 0.029 | [8] 0.083 | IRAK-1-4 Inhibitor I 0.025 | ibrutinib 0.014 | [9] 0.064 | ralimetinib 0.052 | [10] -0.047 | [11] 0.037 | [12] 0.002 | [13] -0.03 | [14] 0.001 | [15] 0.022 | [16] 0.051

CORO1A (UniProt P31146)
UniProt P31146, sequence (P31146 whole entry, looked up): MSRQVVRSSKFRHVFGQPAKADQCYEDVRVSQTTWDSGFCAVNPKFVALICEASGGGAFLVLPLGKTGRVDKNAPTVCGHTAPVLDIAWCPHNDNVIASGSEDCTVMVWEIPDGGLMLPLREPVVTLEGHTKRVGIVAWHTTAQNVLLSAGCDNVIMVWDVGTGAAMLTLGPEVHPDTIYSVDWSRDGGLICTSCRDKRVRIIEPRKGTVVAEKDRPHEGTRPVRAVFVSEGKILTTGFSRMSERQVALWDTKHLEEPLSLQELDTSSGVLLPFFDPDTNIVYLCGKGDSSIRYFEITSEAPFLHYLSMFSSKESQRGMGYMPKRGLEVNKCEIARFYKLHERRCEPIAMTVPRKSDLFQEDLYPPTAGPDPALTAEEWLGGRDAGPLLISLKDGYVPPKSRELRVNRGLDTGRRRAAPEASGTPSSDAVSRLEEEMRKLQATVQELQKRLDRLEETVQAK
inactive: erlotinib 0.077 | [1] 0.086 | [2] -0.032 | [3] 0.036 | [4] -0.022 | [5] 0.005 | [6] 0.009 | [7] 0.155 | [8] -0.031 | IRAK-1-4 Inhibitor I 0.021 | ibrutinib 0.028 | [9] -0.031 | ralimetinib -0.015 | [10] -0.021 | [11] 0.055 | [12] 0.018 | [13] -0.107 | [14] 0.025 | [15] -0.036 | [16] 0.012

CIP2A (UniProt Q8TCG1)
inactive: erlotinib 0.057 | [1] 0.18 | [2] -0.086 | [3] 0.034 | [4] -0.019 | [5] 0.019 | [6] -0.11 | [7] -0.002 | [8] 0.02 | IRAK-1-4 Inhibitor I 0.007 | ibrutinib 0.022 | [9] 0.001 | ralimetinib 0.052 | [10] -0.046 | [11] -0.03 | [12] 0.009 | [13] 0.003 | [14] 0 | [15] 0.059 | [16] -0.033

DMAC2L (UniProt Q99766)
UniProt Q99766, sequence (Q99766 whole entry, looked up): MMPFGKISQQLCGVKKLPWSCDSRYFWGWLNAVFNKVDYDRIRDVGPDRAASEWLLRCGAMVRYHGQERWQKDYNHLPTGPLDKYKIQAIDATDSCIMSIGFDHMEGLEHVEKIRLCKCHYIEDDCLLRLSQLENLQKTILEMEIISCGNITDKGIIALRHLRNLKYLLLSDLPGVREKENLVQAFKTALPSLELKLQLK
inactive: erlotinib -0.057 | [1] 0.033 | [2] -0.017 | [3] 0.008 | [4] -0.074 | [5] 0.015 | [6] -0.066 | [7] -0.068 | [8] 0.027 | IRAK-1-4 Inhibitor I -0.005 | ibrutinib 0.046 | [9] -0.046 | ralimetinib 0.037 | [10] -0.017 | [11] 0.017 | [12] 0.005 | [13] -0.018 | [14] 0.008 | [15] -0.043 | [16] -0.019

CUX1 isoform 3 (UniProt P39880)
UniProt P39880, sequence (P39880 whole entry, looked up): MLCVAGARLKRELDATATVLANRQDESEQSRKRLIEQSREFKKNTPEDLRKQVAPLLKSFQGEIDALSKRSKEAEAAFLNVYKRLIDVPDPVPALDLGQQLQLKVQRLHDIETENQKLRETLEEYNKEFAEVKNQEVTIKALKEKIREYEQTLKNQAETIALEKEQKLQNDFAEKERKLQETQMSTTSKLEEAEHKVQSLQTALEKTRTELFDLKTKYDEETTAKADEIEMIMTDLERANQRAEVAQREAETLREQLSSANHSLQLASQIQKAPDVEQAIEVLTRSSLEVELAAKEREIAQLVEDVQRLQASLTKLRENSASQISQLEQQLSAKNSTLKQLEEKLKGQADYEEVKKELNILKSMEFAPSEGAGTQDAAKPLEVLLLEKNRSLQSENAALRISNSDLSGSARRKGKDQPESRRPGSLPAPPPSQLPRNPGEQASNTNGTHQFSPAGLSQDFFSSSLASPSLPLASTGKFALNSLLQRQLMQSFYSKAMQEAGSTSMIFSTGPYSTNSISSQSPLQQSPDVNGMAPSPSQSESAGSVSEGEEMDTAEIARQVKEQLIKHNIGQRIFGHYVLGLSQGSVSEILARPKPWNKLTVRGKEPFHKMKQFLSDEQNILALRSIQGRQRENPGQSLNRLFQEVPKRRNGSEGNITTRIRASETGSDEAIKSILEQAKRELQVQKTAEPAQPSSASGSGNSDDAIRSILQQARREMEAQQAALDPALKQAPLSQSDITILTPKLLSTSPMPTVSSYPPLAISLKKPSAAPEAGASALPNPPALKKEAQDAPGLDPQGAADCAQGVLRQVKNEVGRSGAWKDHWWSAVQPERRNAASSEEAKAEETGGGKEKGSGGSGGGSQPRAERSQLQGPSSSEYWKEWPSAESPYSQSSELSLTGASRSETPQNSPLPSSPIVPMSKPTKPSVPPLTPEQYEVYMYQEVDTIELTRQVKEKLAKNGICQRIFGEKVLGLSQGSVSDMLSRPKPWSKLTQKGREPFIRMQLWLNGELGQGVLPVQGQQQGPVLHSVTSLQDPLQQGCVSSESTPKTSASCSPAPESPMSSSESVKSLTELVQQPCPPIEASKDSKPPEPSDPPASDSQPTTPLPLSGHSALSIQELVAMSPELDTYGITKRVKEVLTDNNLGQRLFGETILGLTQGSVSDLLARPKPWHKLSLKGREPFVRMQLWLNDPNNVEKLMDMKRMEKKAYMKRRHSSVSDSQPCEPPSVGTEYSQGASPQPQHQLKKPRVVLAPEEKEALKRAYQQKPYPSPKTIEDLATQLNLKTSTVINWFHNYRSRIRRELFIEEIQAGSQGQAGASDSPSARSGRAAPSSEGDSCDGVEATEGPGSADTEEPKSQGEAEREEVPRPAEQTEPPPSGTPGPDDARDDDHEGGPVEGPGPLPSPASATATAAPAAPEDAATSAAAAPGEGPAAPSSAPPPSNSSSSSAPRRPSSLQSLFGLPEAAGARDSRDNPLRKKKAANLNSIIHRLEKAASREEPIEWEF
inactive: erlotinib -0.015 | [1] -0.017 | [2] -0.007 | [3] 0.03 | [4] -0.049 | [5] -0.039 | [6] 0.003 | [7] -0.004 | [8] 0.07 | IRAK-1-4 Inhibitor I 0.014 | ibrutinib 0.073 | [9] 0.002 | ralimetinib 0.003 | [10] -0.061 | [11] 0.017 | [12] -0.022 | [13] 0.003 | [14] -0.051 | [15] 0.012 | [16] 0.005

CIAO2A (UniProt Q9H5X1)
UniProt Q9H5X1, sequence (Q9H5X1 whole entry, looked up): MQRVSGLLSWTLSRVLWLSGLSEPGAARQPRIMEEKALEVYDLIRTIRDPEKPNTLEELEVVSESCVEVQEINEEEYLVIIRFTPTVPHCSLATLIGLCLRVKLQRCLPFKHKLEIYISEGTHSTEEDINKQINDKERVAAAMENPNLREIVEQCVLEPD
inactive: erlotinib -0.052 | [1] 0.029 | [2] 0.03 | [3] -0.056 | [4] -0.071 | [5] -0.025 | [6] -0.007 | [7] 0.04 | [8] 0.009 | IRAK-1-4 Inhibitor I 0.032 | ibrutinib 0.005 | [9] 0.044 | ralimetinib 0.053 | [10] -0.034 | [11] 0.056 | [12] 0.032 | [13] -0.06 | [14] -0.026 | [15] -0.067 | [16] -0.02

CTNND1 isoform 3 (UniProt O60716)
UniProt O60716, sequence (O60716 whole entry, looked up): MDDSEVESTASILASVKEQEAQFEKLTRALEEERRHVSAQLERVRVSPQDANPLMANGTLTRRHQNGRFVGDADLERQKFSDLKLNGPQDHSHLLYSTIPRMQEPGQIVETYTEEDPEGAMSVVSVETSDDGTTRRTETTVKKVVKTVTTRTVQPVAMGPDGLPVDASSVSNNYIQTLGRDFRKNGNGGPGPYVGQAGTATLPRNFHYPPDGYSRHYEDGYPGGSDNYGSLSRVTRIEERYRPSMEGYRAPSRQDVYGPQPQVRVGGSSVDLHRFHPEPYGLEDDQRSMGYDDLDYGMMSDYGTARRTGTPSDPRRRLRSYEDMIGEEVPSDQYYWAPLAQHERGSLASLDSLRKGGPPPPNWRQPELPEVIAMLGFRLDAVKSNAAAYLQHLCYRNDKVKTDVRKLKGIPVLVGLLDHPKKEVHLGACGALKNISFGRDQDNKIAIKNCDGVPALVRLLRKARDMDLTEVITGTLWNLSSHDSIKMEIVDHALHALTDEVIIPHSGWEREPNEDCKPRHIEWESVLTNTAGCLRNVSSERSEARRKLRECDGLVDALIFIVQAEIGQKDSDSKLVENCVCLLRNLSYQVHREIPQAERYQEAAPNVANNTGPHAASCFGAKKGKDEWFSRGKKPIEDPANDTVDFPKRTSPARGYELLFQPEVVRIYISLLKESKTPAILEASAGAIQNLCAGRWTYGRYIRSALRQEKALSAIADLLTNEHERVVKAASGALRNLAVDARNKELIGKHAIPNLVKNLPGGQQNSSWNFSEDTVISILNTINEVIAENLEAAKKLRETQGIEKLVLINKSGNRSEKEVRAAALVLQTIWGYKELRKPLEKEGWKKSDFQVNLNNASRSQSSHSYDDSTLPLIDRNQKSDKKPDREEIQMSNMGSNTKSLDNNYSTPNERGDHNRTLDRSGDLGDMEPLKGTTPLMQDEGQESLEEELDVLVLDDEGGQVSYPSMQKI
inactive: erlotinib -0.002 | [1] -0.039 | [2] -0.024 | [3] -0.045 | [4] 0.003 | [5] 0.087 | [6] -0.093 | [7] 0.009 | [8] 0.022 | IRAK-1-4 Inhibitor I 0.004 | ibrutinib 0.01 | [9] 0.001 | ralimetinib -0.058 | [10] -0.028 | [11] 0 | [12] 0.006 | [13] -0.036 | [14] -0.016 | [15] 0.032 | [16] -0.025

CTPS2 (UniProt Q9NRF8)
UniProt Q9NRF8, sequence (Q9NRF8 whole entry, looked up): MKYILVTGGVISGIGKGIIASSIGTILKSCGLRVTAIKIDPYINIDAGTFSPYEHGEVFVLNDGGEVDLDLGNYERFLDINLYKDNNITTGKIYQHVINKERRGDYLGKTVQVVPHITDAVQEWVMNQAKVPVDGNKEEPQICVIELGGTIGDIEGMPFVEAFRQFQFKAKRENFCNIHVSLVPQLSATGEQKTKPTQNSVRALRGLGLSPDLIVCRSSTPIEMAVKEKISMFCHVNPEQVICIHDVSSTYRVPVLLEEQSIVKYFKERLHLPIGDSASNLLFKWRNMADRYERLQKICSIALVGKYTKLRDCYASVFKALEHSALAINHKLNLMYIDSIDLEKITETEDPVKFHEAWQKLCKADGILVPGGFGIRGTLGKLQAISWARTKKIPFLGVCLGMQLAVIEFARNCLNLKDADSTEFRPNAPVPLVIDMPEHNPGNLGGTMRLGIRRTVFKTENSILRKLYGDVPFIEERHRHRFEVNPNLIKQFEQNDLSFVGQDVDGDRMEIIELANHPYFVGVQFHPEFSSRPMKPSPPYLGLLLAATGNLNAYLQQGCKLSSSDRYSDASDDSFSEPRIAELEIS
inactive: erlotinib -0.009 | [1] -0.008 | [2] -0.016 | [3] -0.01 | [4] 0.01 | [5] -0.008 | [6] 0 | [7] -0.021 | [8] -0.015 | IRAK-1-4 Inhibitor I -0.006 | ibrutinib 0.021 | [9] 0.006 | ralimetinib 0.017 | [10] -0.026 | [11] -0.011 | [12] 0.008 | [13] -0.004 | [14] 0.009 | [15] 0.005 | [16] -0.009
